Data on six molecules can be found in PubChem BioAssay (NCATS).

Several values for one entry are separate records, joined by “and”; a condition that tells them apart may be missing. Identical values can stand only once. Results filed as inconclusive are left out. Some compounds were tested as several samples or in several runs, with calls that do not always agree. Activity calls are given as the source filed them. Unless noted, calls come from the whole dose curve; as a rule, active = well fitted curve in the direction sought with a large enough effect; inconclusive = small, poorly fitted or top-dose-only effect, or another doubt; inactive = no such curve, though single readings can be large; an effect the other way counts as inactive or inconclusive.

Assay [1] addresses Atrial natriuretic peptide receptor 1 (Homo sapiens) (UniProt P16066). Briefly: Natriuretic polypeptide receptor (hNpr1) antagonism - Pilot screen (AID 1347049; calls by dose curve;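 note: HEK293 cells with hNpr1 and GloSensor cGMP luciferase stimulated by 0.1 nM hNppA; agonist-evoked cGMP luminescence read 20 min after hNppA addition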; note: potency is the fitted concentration of half-maximal effect). The gist of the method:
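Receptor antagonism read as cGMP-dependent luminescence in hNpr1/pGS-40F HEK293 cells: pre-read after 30 min compound exposure, post-read 20 min after hNppA agonist at 0.1 nM final, all at room temperature, protected from light; A-71915 titration as control.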

For assay [2], the target named is Atrial natriuretic peptide receptor 2 (Homo sapiens) (UniProt P20594). Briefly: Natriuretic polypeptide receptor (hNpr2) antagonism - Pilot subtype selectivity assay (AID 1347050; calls by dose curve; note: potency is the fitted concentration of half-maximal effect). The gist of the method:
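Antagonist mode: compounds (LOPAC1280, seven 1:5 dilutions) added 30 min before 1 nM hNppC stimulation of hNpr2-HEK293 cGMP-sensor cells; luminescence read before and 20 min after agonist at ambient temperature.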

The nature of assay [3]: NS1 protein of Zika virus - qHTS assay to identify small molecule inhibitors in human HEK 293 cells (AID 1347053). Note: nearly all actives have a fitted effect of over 55% in size. Note: potency is the fitted concentration of half-maximal effect. The gist of the method: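 Compound-treated (1 h pre-infection) HEK 293 cells infected with ZIKV MR766, MOI = 0.5; after 24 h at 37 C, NS1 read by TR-FRET; data normalized to uninfected and infected controls.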
In general terms: qHTS replaces the single test concentration by a dilution series.

Assay [4] addresses T1, Tyrosine-protein phosphatase non-receptor type substrate 1 (Homo sapiens) + Leukocyte surface antigen CD47 (Homo sapiens) (UniProt P78324+Q08722). Nature of the assay: CD47-SIRPalpha protein protein interaction - LANCE assay qHTS validation (AID 1347057; active = well fitted curve in the direction sought with a large enough effect in the signal ratio, with a control signal flat, not every such curve was filed as active; the % refers to the signal ratio; note: series mostly up to about 38 µM). The gist of the method:
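Inhibition of soluble CD47/SIRPalpha ectodomain association by titrated compounds, measured as 665/615 nm time-resolved FRET ratio after sequential 30 min room-temperature incubations.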
On the technique in general: TR-FRET usually uses a lanthanide donor and a delayed reading to cut background.

Assay [5] concerns the target T1, Tyrosine-protein phosphatase non-receptor type substrate 1 (Homo sapiens) + Leukocyte surface antigen CD47 (Homo sapiens). Nature of the assay: CD47-SIRPalpha protein protein interaction - HTRF assay qHTS validation (AID 1347058; active = well fitted curve in the direction sought with a large enough effect in the signal ratio, not every such curve was filed as active; the % refers to the signal ratio; note: series mostly up to about 38 µM). The gist of the method:
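Soluble extracellular domains (6His-CD47, Avi-tag-biotinylated SIRPalpha) in PBS pH 7.4 with 0.05% IGEPAL CA-630. Compounds were preincubated 30 min at RT with CD47 and anti-His-Eu, then SIRPalpha and SAV-XL665 were added. TR-FRET 665/615 ratio.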

The target is the same in assay [6]. Briefly: CD47-SIRPalpha protein protein interaction - Alpha assay qHTS validation (AID 1347059).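 Note: bead proximity luminescence from CD47 binding SIRPalpha after compound preincubation with SIRPalpha.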 Put shortly: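 AlphaScreen signal between CD47-His (12.5 nM) and biotin-SIRPalpha (25 nM) soluble extracellular domains, bead-captured via Ni-NTA and streptavidin. Compounds, in 7-point titrations, met SIRPalpha 30 min before CD47; PBS pH 7.4 with 0.05% IGEPAL.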
Assay [7] deals with Parathyroid hormone/parathyroid hormone-related peptide receptor (Homo sapiens) (UniProt Q03431). Briefly: qHTS for PTHR1 Agonists: Optimization Screen against the NCGC LOPAC library (AID 1347079).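 Note: GloSensor cAMP luminescence in HEK-293 GP2 cells expressing human PTHR1 with IBMX.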 Put shortly:
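HEK-293 GP2 cells, PTHR1 + GloSensor cAMP; 3000 cells/well, o/n. Luciferin + IBMX 0.5mM each (stock), 1 hr 37C. Cpd titration, 1 hr 37C. Lum after 15 min RT. Ctrl M-PTH(1-15) top 10uM.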

A short description of assay [8]: qHTS of pediatric cancer cell lines to identify multiple opportunities for drug repurposing: Primary screen for TC32 cells (AID 1347089). Note: nearly all actives have a fitted effect of over 60% in size. The gist of the method:
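qHTS, TC32, 48 h drug treatment, CellTiter-Glo luminescence as a proxy for metabolically active cells; primary top concentration 46 µM (MIPE 11-pt, NPC 8-pt); confirmatory 11-pt.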

Assay [9] can be described thus: qHTS of pediatric cancer cell lines to identify multiple opportunities for drug repurposing: Primary screen for DAOY cells (AID 1347090). Note: series mostly up to about 46 µM; nearly all actives have a fitted effect of over 55% in size. Put shortly: (§1)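 Cell viability, CellTiter-Glo luminescence; 500-1,000 cells/well, 8- or 11-point titration, 48 h compound exposure at 37 degrees C, 5% CO2. Controls: DMSO neutral, bortezomib 2.3 µM final as positive.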
Assay [10] is described as follows: qHTS of pediatric cancer cell lines to identify multiple opportunities for drug repurposing: Primary screen for SJ-GBM2 cells (AID 1347091). Note: potency is the fitted concentration of half-maximal effect. The gist of the method:
as §1

Assay [11] can be described thus: qHTS of pediatric cancer cell lines to identify multiple opportunities for drug repurposing: Primary screen for SK-N-MC cells (AID 1347093). Note: potency is the fitted concentration of half-maximal effect. The gist of the method: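 Metabolically active cells were quantified by ATP-dependent luminescence (CellTiter-Glo, 15 min at room temperature) following 48 h treatment. Cells had been plated at 500-1,000 per well and settled for 5 h beforehand.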

Assay [12] is described as follows: qHTS of pediatric cancer cell lines to identify multiple opportunities for drug repurposing: Primary screen for NB-EBc1 cells (AID 1347095). Note: potency is the fitted concentration of half-maximal effect. Put shortly:
(§2)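 500-1,000 cells/well; 5 h pre-incubation 37 °C/5% CO2; compound pinned; 48 h; CellTiter-Glo, 15 min RT; luminescence. MIPE 11-pt from 0.78 nM, NPC 8-pt from 0.59 nM final. Bortezomib 2.3 µM final as positive control.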

Assay [13] is described as follows: qHTS of pediatric cancer cell lines to identify multiple opportunities for drug repurposing: Primary screen for U-2 OS cells (AID 1347096). Note: nearly all actives have a fitted effect of over 50% in size. The gist of the method: (§3)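 Cells (500-1,000/well) rested 5 h, then received compounds for 48 h; metabolically active cells were measured by CellTiter-Glo luminescence. Final concentrations spanned up to 46 µM (MIPE, 11-point) or 0.59 nM-46 µM (NPC, 8-point) in primary screens, 11-point in follow-ups.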

A short description of assay [14]: qHTS of pediatric cancer cell lines to identify multiple opportunities for drug repurposing: Primary screen for Saos-2 cells (AID 1347097). Note: nearly all actives have a fitted effect of over 40% in size. Note: potency is the fitted concentration of half-maximal effect. The gist of the method:
as §2

A short description of assay [15]: qHTS of pediatric cancer cell lines to identify multiple opportunities for drug repurposing: Primary screen for NB1643 cells (AID 1347099). Note: nearly all actives have a fitted effect of over 50% in size. Note: potency is the fitted concentration of half-maximal effect. The gist of the method:
as §2

A short description of assay [16]: qHTS of pediatric cancer cell lines to identify multiple opportunities for drug repurposing: Primary screen for BT-12 cells (AID 1347101). Note: nearly all actives have a fitted effect of over 25% in size. Note: potency is the fitted concentration of half-maximal effect. The gist of the method:
as §3

Assay [17] is described as follows: qHTS of pediatric cancer cell lines to identify multiple opportunities for drug repurposing: Primary screen for A673 cells (AID 1347092). Note: nearly all actives have a fitted effect of over 45% in size. Note: potency is the fitted concentration of half-maximal effect. The gist of the method:
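Luminescence from CellTiter-Glo, taken after 15 min at room temperature, served as the proxy for metabolically active cells following 48 h treatment. Both potency and efficacy were taken from curves fitted to the titration data.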

A short description of assay [18]: qHTS of pediatric cancer cell lines to identify multiple opportunities for drug repurposing: Primary screen for BT-37 cells (AID 1347094). Note: potency is the fitted concentration of half-maximal effect. Put shortly:
as §2

A short description of assay [19]: qHTS of pediatric cancer cell lines to identify multiple opportunities for drug repurposing: Primary screen for SK-N-SH cells (AID 1347098). Note: nearly all actives have a fitted effect of over 65% in size. The gist of the method:
as §3

A short description of assay [20]: qHTS of pediatric cancer cell lines to identify multiple opportunities for drug repurposing: Primary screen for LAN-5 cells (AID 1347100). Note: potency is the fitted concentration of half-maximal effect. Put shortly: as §3

T1 sequence (P78324 whole entry, looked up, the tested form may be a part): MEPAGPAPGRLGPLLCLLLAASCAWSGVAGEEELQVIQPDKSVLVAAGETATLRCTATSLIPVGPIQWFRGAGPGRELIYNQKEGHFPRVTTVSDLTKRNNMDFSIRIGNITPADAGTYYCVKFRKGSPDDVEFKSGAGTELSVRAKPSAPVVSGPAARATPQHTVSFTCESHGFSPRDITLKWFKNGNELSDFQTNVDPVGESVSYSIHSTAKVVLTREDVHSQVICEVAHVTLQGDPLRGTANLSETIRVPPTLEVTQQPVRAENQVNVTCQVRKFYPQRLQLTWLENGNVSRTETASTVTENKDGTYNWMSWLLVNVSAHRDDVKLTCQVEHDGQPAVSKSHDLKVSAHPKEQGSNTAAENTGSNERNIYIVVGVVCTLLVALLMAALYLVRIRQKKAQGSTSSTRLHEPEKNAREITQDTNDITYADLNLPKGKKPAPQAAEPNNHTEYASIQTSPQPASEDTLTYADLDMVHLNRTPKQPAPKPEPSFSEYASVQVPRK
T1 sequence (Q08722 whole entry, looked up, the tested form may be a part): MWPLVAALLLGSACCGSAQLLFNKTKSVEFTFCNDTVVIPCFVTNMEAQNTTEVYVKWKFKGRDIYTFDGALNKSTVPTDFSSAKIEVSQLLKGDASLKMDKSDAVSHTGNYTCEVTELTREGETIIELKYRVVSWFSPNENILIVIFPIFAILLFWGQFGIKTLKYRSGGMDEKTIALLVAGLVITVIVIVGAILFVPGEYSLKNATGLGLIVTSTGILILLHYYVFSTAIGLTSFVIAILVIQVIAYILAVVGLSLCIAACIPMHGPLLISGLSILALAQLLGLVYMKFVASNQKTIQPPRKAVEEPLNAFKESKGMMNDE
Sequence of Parathyroid hormone/parathyroid hormone-related peptide receptor (Homo sapiens) (Q03431 whole entry, looked up): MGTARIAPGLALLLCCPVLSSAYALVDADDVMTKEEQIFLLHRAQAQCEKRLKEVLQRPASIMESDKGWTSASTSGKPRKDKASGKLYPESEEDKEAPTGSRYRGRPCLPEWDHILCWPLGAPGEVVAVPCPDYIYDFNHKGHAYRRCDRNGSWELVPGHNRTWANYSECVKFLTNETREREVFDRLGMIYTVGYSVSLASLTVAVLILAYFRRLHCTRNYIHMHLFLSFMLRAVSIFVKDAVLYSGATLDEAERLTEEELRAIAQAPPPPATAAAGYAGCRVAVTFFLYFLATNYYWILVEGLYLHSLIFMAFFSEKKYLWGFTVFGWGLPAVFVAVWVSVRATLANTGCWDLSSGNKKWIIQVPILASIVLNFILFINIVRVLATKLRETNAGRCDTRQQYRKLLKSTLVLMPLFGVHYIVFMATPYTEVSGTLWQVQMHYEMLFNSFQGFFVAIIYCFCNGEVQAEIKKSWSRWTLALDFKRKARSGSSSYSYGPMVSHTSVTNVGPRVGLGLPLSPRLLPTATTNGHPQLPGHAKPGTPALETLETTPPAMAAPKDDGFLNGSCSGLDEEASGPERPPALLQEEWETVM
Sequence of Atrial natriuretic peptide receptor 1 (Homo sapiens) (P16066 whole entry, looked up): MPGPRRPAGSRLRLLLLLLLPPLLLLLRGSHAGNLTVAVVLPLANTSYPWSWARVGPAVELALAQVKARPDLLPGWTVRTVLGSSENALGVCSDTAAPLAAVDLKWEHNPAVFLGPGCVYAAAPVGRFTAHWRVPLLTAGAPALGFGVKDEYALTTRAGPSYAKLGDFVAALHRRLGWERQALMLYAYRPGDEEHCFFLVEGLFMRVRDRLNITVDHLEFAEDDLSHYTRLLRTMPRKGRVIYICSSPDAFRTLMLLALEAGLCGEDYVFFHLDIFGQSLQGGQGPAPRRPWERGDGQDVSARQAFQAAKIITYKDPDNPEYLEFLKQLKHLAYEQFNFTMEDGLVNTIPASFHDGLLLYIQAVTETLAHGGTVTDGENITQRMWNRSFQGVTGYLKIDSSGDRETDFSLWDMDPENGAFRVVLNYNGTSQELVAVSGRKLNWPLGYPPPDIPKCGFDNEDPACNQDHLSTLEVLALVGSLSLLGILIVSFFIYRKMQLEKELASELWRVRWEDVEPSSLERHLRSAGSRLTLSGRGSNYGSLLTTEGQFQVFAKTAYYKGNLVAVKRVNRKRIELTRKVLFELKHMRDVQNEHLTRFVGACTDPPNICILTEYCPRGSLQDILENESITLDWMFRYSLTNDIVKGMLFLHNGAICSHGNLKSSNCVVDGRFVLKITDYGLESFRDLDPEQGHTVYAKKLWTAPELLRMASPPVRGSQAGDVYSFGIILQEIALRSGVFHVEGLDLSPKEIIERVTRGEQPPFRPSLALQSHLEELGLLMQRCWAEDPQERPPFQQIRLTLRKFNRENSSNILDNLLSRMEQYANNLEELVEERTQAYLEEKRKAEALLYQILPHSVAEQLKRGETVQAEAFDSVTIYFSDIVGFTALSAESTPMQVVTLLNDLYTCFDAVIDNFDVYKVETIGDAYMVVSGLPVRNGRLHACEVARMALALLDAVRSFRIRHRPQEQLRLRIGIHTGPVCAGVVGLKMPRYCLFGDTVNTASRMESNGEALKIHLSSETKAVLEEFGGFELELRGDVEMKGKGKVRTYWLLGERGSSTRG
Sequence of Atrial natriuretic peptide receptor 2 (Homo sapiens) (P20594 whole entry, looked up): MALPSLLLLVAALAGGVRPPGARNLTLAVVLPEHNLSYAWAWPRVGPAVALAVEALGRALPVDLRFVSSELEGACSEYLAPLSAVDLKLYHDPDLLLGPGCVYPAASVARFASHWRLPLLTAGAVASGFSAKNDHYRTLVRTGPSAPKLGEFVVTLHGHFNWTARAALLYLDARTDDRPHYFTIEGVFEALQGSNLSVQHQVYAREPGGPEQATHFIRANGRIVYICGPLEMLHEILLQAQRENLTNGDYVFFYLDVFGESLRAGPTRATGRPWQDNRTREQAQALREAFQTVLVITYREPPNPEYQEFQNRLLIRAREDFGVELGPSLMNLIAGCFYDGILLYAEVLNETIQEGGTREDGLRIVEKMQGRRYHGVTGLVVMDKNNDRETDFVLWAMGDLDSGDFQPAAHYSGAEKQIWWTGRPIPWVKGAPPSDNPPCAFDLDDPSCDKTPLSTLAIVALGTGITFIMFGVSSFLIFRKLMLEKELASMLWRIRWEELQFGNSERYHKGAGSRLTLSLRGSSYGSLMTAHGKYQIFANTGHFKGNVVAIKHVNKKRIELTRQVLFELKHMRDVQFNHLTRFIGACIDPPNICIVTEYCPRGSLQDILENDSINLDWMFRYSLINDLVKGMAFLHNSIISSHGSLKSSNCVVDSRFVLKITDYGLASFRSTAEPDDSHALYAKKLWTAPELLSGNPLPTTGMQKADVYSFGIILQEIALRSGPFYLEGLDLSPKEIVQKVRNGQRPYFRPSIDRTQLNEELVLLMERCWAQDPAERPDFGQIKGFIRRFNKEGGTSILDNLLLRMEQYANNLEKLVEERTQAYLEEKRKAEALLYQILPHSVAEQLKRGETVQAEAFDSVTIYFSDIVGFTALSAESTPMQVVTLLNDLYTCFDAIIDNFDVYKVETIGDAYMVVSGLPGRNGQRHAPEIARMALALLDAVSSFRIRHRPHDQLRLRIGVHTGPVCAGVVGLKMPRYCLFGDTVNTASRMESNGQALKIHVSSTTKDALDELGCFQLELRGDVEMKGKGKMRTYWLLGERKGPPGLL

As for `O=c1c(-c2ccc(O)cc2)coc2cc(O)cc(O)c12`, the Potency result in assay [1], in assay [2], in assay [3], in [6], in assay [7] and in assay [8] was “inactive” each time. Further, the Potency entry in assay [9], in [10], in assay [11], in assay [13], in assay [14] and in [15] was “inactive” each time. In addition, in assay [16], the Potency result was “inactive”. In addition, the result in [4] and in [5] was inactive. Besides, the Potency in assay [12] was 23.7 µM (active).

Turning to `Cc1cn([C@H]2C=C[C@@H](CO)O2)c(=O)[nH]c1=O`, the Potency result in [1], in assay [2], in [3], in assay [6], in assay [7] and in [8] was “inactive” each time. In addition, the Potency entry in [10], in [17], in [18], in assay [12], in assay [13] and in assay [14] was “inactive” each time. In addition, the Potency result in [19], in [15], in assay [20] and in assay [16] was “inactive” each time. The result in [4] and in [5] was inactive.

For the molecule `CC(C)Cc1ccc(C(C)C(=O)O)cc1` (stereo not drawn), the Potency entry in assay [1], in assay [2], in assay [3], in assay [6], in assay [7] and in assay [8] was “inactive” in each case. Besides, the Potency entry in assay [9], in [10], in assay [17], in [11], in assay [12] and in [13] was “inactive” throughout. The Potency entry in assay [14], in [19], in assay [15], in assay [20] and in [16] was “inactive” in each case. Besides, the outcome in assay [4] and in assay [5] was inactive.

With `CN1C2CCC1CC(OC(=O)C(CO)c1ccccc1)C2` (stereo not drawn), the Potency result in assay [1], in assay [2], in [3], in assay [6], in assay [7] and in assay [8] was “inactive” throughout. Further, the Potency entry in [9], in assay [10], in assay [17], in [11], in [18] and in assay [12] was “inactive” throughout. Also, the Potency entry in assay [13], in assay [14], in assay [15], in [20] and in [16] was “inactive” throughout. The result in [4] and in [5] was inactive.

In the case of `Cc1cc(C(C)(C)C)cc(C)c1CC1=NCCN1`, the Potency result in assay [1], in assay [2], in [3], in [6], in assay [7] and in assay [8] was “inactive” each time. Besides, the Potency entry in assay [9], in assay [10], in assay [17], in assay [18], in assay [12] and in assay [13] was “inactive” each time. The Potency entry in assay [14], in assay [19], in assay [15], in assay [20] and in [16] was “inactive” throughout. Besides, the outcome in [4] and in [5] was inactive.

For the molecule `O=C(Nc1ccc([N+](=O)[O-])cc1Cl)c1cc(Cl)ccc1O`, the Potency in [1] is 953 nM (active); in assay [2], 1310 nM (active); in assay [3] it was “inactive and 1.48 µM (active)”; in [10] it was 1.3 µM (active) and 743 nM (active); in assay [17], 4690 nM (active); in assay [11], 1.3 µM (active) and 833 nM (active). For the same molecule, the Potency was 1.69 µM (active) and 1.37 µM (active) in assay [18]; 4.11 µM (active) and 743 nM (active) in assay [12]; 2.31 µM (active) and 1.18 µM (active) in [14]; 820 nM (active) and 590 nM (active) in [15]; 1.3 µM (active) and 935 nM (active) in assay [20]; 1.69 µM (active) and 1.93 µM (active) in assay [16]. For the same molecule, the result in [4] and in assay [5] was inactive. For the same molecule, the Potency result in assay [6], in assay [7] and in assay [8] was “inactive” each time.
